Reference: the supplement of paper PMC7866885, “A novel bicyclic 2,4-diaminopyrimidine inhibitor of Streptococcus suis dihydrofolate reductase” (PeerJ, 2021)
± gives the standard deviation.

How the values were obtained:
Streptococcus suis HE06 = assay: percent growth relative to DMSO control; higher = less growth inhibition; settings: 10 µM; incubation time 18 h
Experimental: (§1)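 CLSI broth microdilution: 5x10^4 CFU of Streptococcus suis (strain P1/7 or HE06) incubated with 10 µM Pathogen Box compound in cation-adjusted Mueller Hinton broth, 37 °C, 5% CO2, 18 h. Growth read as OD600 and expressed as percent of the DMSO-treated control (100%); mean ± SD of three independent experiments.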

Streptococcus suis P1/7 = assay: as above; settings: 10 µM; incubation time 18 h
Experimental: as §1

Row | Compound | percent growth (Streptococcus suis HE06) [%] | percent growth (Streptococcus suis P1/7) [%]
1 | COc1cc(C2=NCCN2)ccc1-n1cc(-c2cccc(C3=NCCN3)c2)nn1 | 99.7 ± 40 | 63.4 ± 23
2 | CNCCC(Oc1ccc(C(F)(F)F)cc1)c1ccccc1 (stereo not drawn) | 104 ± 4 | 98.5 ± 39
3 | CCOc1ccc(OCC(=O)Nc2cc(C)cc(C)c2)cc1 | 96.3 ± 4.6 | 94.3 ± 16
4 | Cc1nnc(NC(=O)c2cn(-c3ccccc3)nc2-c2ccccc2C)o1 | 0.31 ± 0.38 | 0.18 ± 0.31
5 | O=C(NC1=NCCS1)c1sc2cc(F)ccc2c1Cl | 93.8 ± 5.2 | 88.6 ± 14
6 | O=C(Nc1nc(-c2ccccn2)cs1)C1CC1c1ccccc1F (stereo not drawn) | -0.0889 ± 1.4 | 2.29 ± 3.7
7 | Nc1ncc(-c2cn[nH]c2)cc1-c1nc2cc(Cl)cnc2[nH]1 | 90.8 ± 5.4 | 74 ± 15
8 | FC(F)(F)c1cccc(-c2nc3c(NCc4ccncc4)nccc3[nH]2)c1 | 90.4 ± 20 | 72.5 ± 22
9 | Cc1nc2ccccn2c1C(=O)NCc1ccc(Cl)cc1 | 78.1 ± 14 | 133 ± 76
10 | CN1CCC(NCc2cccc(-c3ccc(S(=O)(=O)NCc4ccccc4)cc3)c2)CC1 | 94.9 ± 28 | 70.3 ± 11
11 | CNC1C(OC2C(OC3C(O)C(O)C(NC(=N)N)C(O)C3NC(=N)N)OC(C)C2(O)C=O)OC(CO)C(O)C1O (stereo not drawn) | 99.9 ± 10 | 86.1 ± 18
12 | N=C(N)Nc1ccc(-c2ccc(-c3ccc(N=C(N)N)c(Cl)c3)o2)cc1Cl | 27.7 ± 29 | 53.1 ± 27
13 | CC(C(=O)N1CCCC1)N1CCN(S(=O)(=O)c2ccc(C(C)(C)C)cc2)CC1 (stereo not drawn) | 84.8 ± 24 | 63.4 ± 27
14 | COc1cc(OC)cc(C(=O)NCC2Cc3cc(Cl)cc(-c4ccncc4)c3O2)c1 (stereo not drawn) | 90 ± 28 | 65.4 ± 25
15 | OC[C@H]1O[C@@H](n2c3ccc(Cl)cc3c3c(-c4cc5ccccc5o4)ncnc32)C(O)[C@H]1O (stereo partly drawn) | 93 ± 20 | 74.8 ± 13
16 | CCOc1ccc(-c2nc(NC(=O)CS(=O)(=O)c3ccccc3)sc2C)cc1 | 76.9 ± 15 | 153 ± 100
17 | COc1ccc(C2(C(=O)Nc3ccc(Br)cc3)CCCC2)cc1 | 120 ± 25 | 92.5 ± 15
18 | FC(F)(F)c1cnc(Sc2nnc(-c3ccncc3)o2)c(Cl)c1 | 94.8 ± 27 | 67.2 ± 20
19 | CCc1nc2ccc(Cl)cn2c1C(=O)NCc1ccc(N2CCC(c3ccc(OC(F)(F)F)cc3)CC2)cc1 | 89.9 ± 15 | 111 ± 65
20 | CC(=O)NCC1CN(c2ccc(-c3ccc(CO)cc3)c(F)c2)C(=O)O1 (stereo not drawn) | 0 | 0.214 ± 0.37
21 | CC[P](CC)(CC)=[Au][S][C@H]1O[C@@H](COC(C)=O)[C@H](OC(C)=O)[C@@H](OC(C)=O)[C@@H]1OC(C)=O | 4.65 ± 3 | 1.51 ± 1.8

Row | Compound | percent growth (Streptococcus suis HE06) [%] | percent growth (Streptococcus suis P1/7) [%]
22 | CS(=O)(=O)Cc1nc2ccccc2oc1=O | 67.6 ± 7.5 | 88.2 ± 53
23 | C[C@H](C(N)=O)N1CCCC[C@H]1c1ccc(OCc2cccc(F)c2)cc1 | 85.5 ± 23 | 63.4 ± 26
24 | Cc1nc(-c2ccccn2)nc(NCCc2ccc(S(C)(=O)=O)cc2)c1Cl | 131 ± 60 | 73.3 ± 11
25 | Cc1ccc(NC(=O)c2cc(S(=O)(=O)NC(C)(C)C)ccc2C)nc1 | 207 ± 200 | 75.6 ± 20
26 | C[C@@H]1[C@H](O)[C@@H](C)/C=C/C=C/C=C/C=C/C=C/C=C/C=C/[C@H](O[C@@H]2O[C@H](C)[C@@H](O)[C@H](N)[C@@H]2O)C[C@@H]2O[C@](O)(C[C@@H](O)C[C@@H](O)[C@H](O)CC[C@@H](O)C[C@@H](O)CC(=O)O[C@H]1C)C[C@H](O)[C@H]2C(=O)O | 97.2 ± 8.6 | 92.3 ± 14
27 | CC(C)n1ncc2c(C(=O)NCC(c3cccs3)N3CCOCC3)cc(-c3ccccc3)nc21 (stereo not drawn) | 89.9 ± 4.6 | 106 ± 36
28 | Cc1noc(C)c1C(=O)N1CCCC(c2[nH]c3c(C)cccc3c2-c2ccncc2)C1 (stereo not drawn) | 90.2 ± 6.2 | 90.5 ± 20
29 | COc1ccccc1OCCCCn1c(C2CC2)nc2ccccc21 | 102.6 ± 0.9 | 102 ± 21
30 | CCc1nc2ccc(C(=O)NCc3ccc4c(c3)OCO4)cn2c1N(C)Cc1cccs1 | 122 ± 67 | 72.9 ± 11
31 | CC(C)(C(=O)Nc1ccc(F)cc1)n1cc(-c2ccccc2F)cn1 | 106 ± 22 | 84.1 ± 6.1
32 | O=C1N(Cc2cc3ccccc3s2)CC2CN(Cc3ccccc3)CCN12 (stereo not drawn) | 82.2 ± 8 | 83.1 ± 18
33 | CCCS(=O)(=O)N1CCC(CO)(Cc2ccccc2C(F)(F)F)CC1 | 99.2 ± 19 | 82.4 ± 27
34 | CC(C)c1ncc(-c2ccncc2)c([C@H]2CC[C@H](CNC(=O)c3cccnc3)CC2)n1 | 82.4 ± 8.9 | 125 ± 64
35 | CCN(CC)S(=O)(=O)c1ccc(Cl)c(C(=O)Nc2ccc3nc(C)sc3c2)c1 | 83.9 ± 6.7 | 138 ± 70
36 | O=C(Nc1ccnc(-c2cccnc2)n1)c1cc(C(F)(F)F)cc(C(F)(F)F)c1 | 78.2 ± 14 | 123 ± 50
37 | CCn1cnc2c(Nc3cc(F)cc(F)c3)nc(C#N)nc21 | 116 ± 30 | 75.3 ± 24
38 | NS(=O)(=O)c1cccc(-c2ccc3ncc(N4CCOCC4)nc3c2)c1 | 99.2 ± 34 | 71.6 ± 6.4
39 | CN1CCN(S(=O)(=O)c2ccc(-c3ccc4c(Nc5ccc6nn[nH]c6c5)ccnc4c3)cc2)CC1 | 103 ± 42 | 63 ± 23
40 | O=C(Nc1cccnc1)c1c(O)c2cccc3c2n(c1=O)CC3 | 78.3 ± 3.7 | 89.7 ± 27
41 | Nc1nc(N)c2c3c(sc2n1)CN(Cc1ccccc1)CC3 | 94.5 ± 3.1 | 87.8 ± 9.9
42 | CC1COC2(CCN(c3nc(=O)c4cc(C(F)(F)F)cc([N+](=O)[O-])c4s3)CC2)O1 (stereo not drawn) | 80.1 ± 1.6 | 81.2 ± 24

Row | Compound | percent growth (Streptococcus suis HE06) [%] | percent growth (Streptococcus suis P1/7) [%]
43 | COc1ccc(Nc2ccccc2NC(=O)c2ccc(O)nc2)cc1 | 86.7 ± 11 | 99.1 ± 41
44 | Cc1cc2ccccc2n1CC(=O)N1CC(C(=O)N2CCCCC2)Oc2ccccc21 (stereo not drawn) | 71.6 ± 13 | 102 ± 19
45 | Nc1ccc(C(=O)Nc2ccc(-c3nc4ccccc4o3)cc2)cc1 | 105 ± 4.4 | 92.6 ± 17
46 | CCCCCCCCCCCCCCCCOP(=O)([O-])OCC[N+](C)(C)C | 117 ± 7.1 | 112 ± 40
47 | Nc1ccc2ncnc(Nc3ccc(OCc4cccc(F)c4)c(Cl)c3)c2c1 | 111 ± 9.4 | 81.2 ± 18
48 | CNC(=O)C1Cc2ccccc2N1C(=O)Cc1ccc(F)cc1 (stereo not drawn) | 96.6 ± 1.8 | 94.5 ± 32
49 | COc1ccc(C2=NN(C3CCCCCC3)C(=O)[C@@H]3CC=CC[C@H]23)cc1OCCCCOc1ccc(-c2nn[nH]n2)cc1 | 0 | 0.12 ± 0.21
50 | CNC(=O)c1nn(C)c2c1C(C)(C)Cc1cnc(Nc3ccc(N4CCN(C)CC4)cc3)nc1-2 | 88.7 ± 21 | 92.6 ± 19
51 | O=C(NC1CC1)c1ccc(N2CCC(Cc3ccccc3)CC2)nc1 | 91.7 ± 9.1 | 108 ± 16
52 | Cc1nc(-c2ccccn2)nc(N2CCC(Cc3ccccc3)C2)c1Cl (stereo not drawn) | 0.933 ± 1.6 | -0.158 ± 0.27
53 | Nc1nccc2ccc(-c3ccc4nccn4c3)cc12 | 85.8 ± 25 | 61.4 ± 20
54 | O=C1COCc2ccc(Br)cc2N1Cc1ccc(C(F)(F)F)cc1 | 84.3 ± 26 | 75.4 ± 7.3
55 | COc1cccc(-n2nnnc2S(C)(=O)=O)c1 | 88.1 ± 9.8 | 67.1 ± 23
56 | CC(C)(C)c1ccc(N[C@@H]2CCCC[C@H]2NC(=O)c2ccco2)cc1 | 104 ± 7.9 | 78.1 ± 19
57 | c1ccc(Oc2ccc(-c3cc(N4CCOCC4)[nH]n3)cc2)cc1 | 81.2 ± 21 | 61.7 ± 32
58 | CC(C)NCC(=O)Nc1cccc(C(=O)Nc2cccc(C(F)(F)F)c2)c1 | 104 ± 4.8 | 125 ± 65
59 | CC(C)(C)n1nc(Cc2ccc(F)c(Cl)c2)c2c(N)ncnc21 | 91.5 ± 3.1 | 105 ± 51
60 | Nc1ncnc2c1c(-c1cnc3ccccc3c1)nn2CC1CCNCC1 | 94.9 ± 5.4 | 102 ± 20
61 | CCOc1ccc(-c2nc(CNCCc3ccc(F)cc3)cs2)cc1 | 97.3 ± 4.6 | 29.5 ± 51
62 | Cc1cc(Cl)c(S(=O)(=O)N2CCCC2)cc1OCC(=O)NC1CCCCC1 | 87.7 ± 22 | 63.6 ± 18
63 | COC(=O)C1=C(C)NC(C)=C(C(=O)OC(C)C)C1c1cccc2nonc12 (stereo not drawn) | 73.1 ± 15 | 73.6 ± 34

Row | Compound | percent growth (Streptococcus suis HE06) [%] | percent growth (Streptococcus suis P1/7) [%]
64 | Cc1ccc(S(=O)(=O)Nc2ccc(CN3CCN(C(=O)c4cccc(C#N)c4)CC3)cc2)cc1 | 104 ± 9.6 | 114 ± 40
65 | COc1ccccc1CNC(=O)c1cc(C2CC2)nc2c1cnn2C(C)C | 81.6 ± 10 | 83.8 ± 45
66 | CN(C)c1cc(NC(=O)Nc2ccccc2)c2ccccc2n1 | 105 ± 8.6 | 87 ± 34
67 | CCC(NC(=O)c1ccccc1NC(=O)c1ccc(C)cc1)C(=O)OC (stereo not drawn) | 92 ± 4.7 | 78.1 ± 18
68 | COc1ccc(CN2CCOc3ccc(C(C)(O)CN(C)C)cc3C2)cc1C (stereo not drawn) | 103 ± 14 | 101 ± 27
69 | O=C(NC1CCCCC1)N1CCN(Cc2ccc3c(c2)OCO3)CC1 | 78.5 ± 7.2 | 52.2 ± 38
70 | CO[C@H]1/C=C/O[C@@]2(C)Oc3c(C)c(O)c4c(O)c(/c(=C/NN5CCN(C)CC5)c(O)c4c3C2=O)=N\C(=O)/C(C)=C\C=C/[C@H](C)[C@H](O)[C@@H](C)[C@@H](O)[C@@H](C)[C@H](OC(C)=O)[C@@H]1C | 4.41 ± 2.2 | 1.07 ± 0.94
71 | O=C(c1[nH]nc2c1CCCC2)N1CCN(Cc2ccc3c(c2)OCO3)CC1 | 81.9 ± 4.7 | 99.9 ± 45
72 | CC(Oc1ccccc1)C(=O)Nc1nc(-c2ccccn2)cs1 (stereo not drawn) | 2.67 ± 2.8 | 2.35 ± 2.4
73 | COc1ccc(Oc2ccc([C@@H](C)N(C)c3ncc4c(N)nc(N)nc4n3)cc2)cc1 | 104 ± 32 | 83.9 ± 75
74 | O=C(NCCc1ccccc1)c1cc(-c2cccnc2)cnc1NCC1CC1 | 88.2 ± 20 | 59.7 ± 23
75 | Cc1ccc2nc(Cl)c(CNCc3cccs3)cc2c1 | 93.6 ± 9.5 | 100 ± 21
76 | c1cc(C2=NCCN2)cc(-c2cc(-c3ccc(C4=NCCN4)cc3)no2)c1 | 103 ± 19 | 88.8 ± 25
77 | O=C(Cn1ccnc1[N+](=O)[O-])NCc1ccccc1 | 79.1 ± 10 | 114 ± 48
78 | CN1CCN(CCCOc2ncc(Nc3ncc(-c4ccc(C(F)(F)F)c(F)c4)nc3C(N)=O)cn2)CC1 | 114 ± 43 | 97.2 ± 9.4
79 | O=C(N[C@H](Cc1ccccc1)C(=O)Nc1ccccc1N1CCOCC1)c1cccs1 | 92.7 ± 9.4 | 85.8 ± 16
80 | Cn1c(=O)c2c(S(C)(=O)=O)snc2n(C)c1=O | 40.1 ± 32 | 93 ± 120
81 | Cc1cnc(CCNC(=O)c2cc(-c3ccc(Cl)cc3)cs2)[nH]1 | 80.7 ± 6.9 | 77.5 ± 18
82 | CCN(CC)S(=O)(=O)c1ccc(C(=O)Nc2cc(C)nn2-c2nc(C)c(C)c(=O)[nH]2)cc1 | 0.274 ± 0.47 | 3.31 ± 3.3
83 | Cn1ncc2c(N3CCOCC3)nc(NCCc3c[nH]c4ccccc34)nc21 | 76.5 ± 10 | 78.8 ± 17
84 | CS(=O)(=O)c1ccc(C(=O)N(CC2CCCO2)c2nc3ccccc3s2)cc1[N+](=O)[O-] (stereo not drawn) | 91.7 ± 7.5 | 108 ± 18
